In PMC9574860, “Chemical Toolkit for PARK7: Potent, Selective, and High-Throughput” (Journal of Medicinal Chemistry, 2022):
Among all 7,900 compounds or so, about 400 (5.1%) showed an effect of 50% or more. The list comes from a sample in which strong results are over-represented; it also holds similar structures and randomly drawn compounds.

target: Parkinson's disease protein 7 (PARK7/DJ1) (human, UniProt Q99497); assay: primary screen, percent inhibition; read as competition with a fluorescent probe by fluorescence polarization; higher = more effect of the substance; details: 100 µM
Sequence (Q99497 whole entry, looked up, the tested form may be a part): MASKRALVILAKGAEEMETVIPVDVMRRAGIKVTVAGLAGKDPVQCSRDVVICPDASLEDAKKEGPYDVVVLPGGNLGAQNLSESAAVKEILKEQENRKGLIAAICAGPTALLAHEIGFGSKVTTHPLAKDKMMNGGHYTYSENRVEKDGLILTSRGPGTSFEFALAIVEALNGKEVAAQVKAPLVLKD
In short: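 Covalent fragments at 100 μM final were incubated 2 h with 0.2 μM PARK7, then 20 nM probe JYQ-107 added for a further 2 h. Fluorescence polarization read at 480/520 nm; relative FP loss versus reference controls gave remaining enzyme activity.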

Row | Compound | Inhibition % [%]
1 | O=C(CCl)NNC(=O)c1cccs1 | 7.74
2 | C=CC(=O)N1C[C@]2(C)COC[C@]2(C)C1 | 9.62
3 | O=C(NCC12CCCN1CCC2)c1cccc(S(=O)(=O)F)c1 | 86.4
4 | COc1ncc(B2OC(C)(C)C(C)(C)O2)cn1 | 4.41
5 | CC(=O)NCc1ccc(C(=O)CCl)s1 | 91.1
6 | O=C(O)c1ccc(S(=O)(=O)F)c(Cl)c1 | 94.7
7 | Cc1ccc(S(=O)(=O)N2CCCCC2C2OCCO2)cc1 (stereo not drawn) | 3.92
8 | Sc1nncc(-c2cccs2)n1 | 94.3
9 | Cc1c(C#N)c(S)nc2c1CCC2 | 15.1
10 | CC1(C)OB(c2ccc(C(F)C(F)(F)F)cc2)OC1(C)C (stereo not drawn) | 3.09
11 | Cc1ccc(B2OC(C)(C)C(C)(C)O2)c(C#N)c1 | -0.714
12 | COc1ccc(CN(C)C(=O)CCl)cc1 | 61.5
13 | C=CC(=O)N1C2CCC1CC(CC(F)F)C2 (stereo not drawn) | 6.6
14 | Cn1nncc1B1OC(C)(C)C(C)(C)O1 | 6.79
15 | COc1cc(C(=O)O)ccc1S(=O)(=O)F | 31.2
16 | N#Cc1nccnc1N1CCC(C(F)(F)F)CC1 | 2.52
17 | N#CC(=Cc1cccc(Cl)c1Cl)C(N)=O | 8.01
18 | Cc1ccc(NC(=O)CCl)cc1F | 48.3
19 | O=C(NCc1ccc2c(c1)OCO2)n1ccnc1 | 99.9
20 | C=CC(=O)N1CCOCC1c1nnc(C(C)C)o1 (stereo not drawn) | 10
21 | Cc1cccc(C)c1NC(=O)Cn1cnc(C#N)n1 | 6.38
22 | O=S(=O)(F)c1nc2ccccc2s1 | 12.9

Row | Compound | Inhibition % [%]
23 | CS(=O)(=O)c1ccc(C(=O)CCl)cc1 | 87.3
24 | O=C(CCl)Nc1ccc2c(c1)NC(=O)CO2 | 32.7
25 | C=CC(=O)N1CCCC1c1cccc2c1OCCO2 (stereo not drawn) | 4.1
26 | O=C(CCCl)N1CCc2ccccc21 | 3.9
27 | N#Cc1nccnc1SC1CCCC1 | 6.92
28 | CC(C)Cn1c(S)nc2ncccc2c1=O | 6.75
29 | CC(=O)c1ccc(NC(=O)CCl)cc1 | 45.4
30 | CC1(C)OB(c2ccc(N)nc2)OC1(C)C | 9.29
31 | Cc1cc(C(=O)CCl)c(C)n1-c1ccccn1 | 71.3
32 | O=C(Nc1cccc(S(=O)(=O)F)c1)C1CCCC1 | 99.8
33 | CC1(C)NC(=O)N(CCS(=O)(=O)F)C1=O | -4.21
34 | O=C(CCl)c1ccc2c(c1)COC2 | 72.7
35 | O=C1CN(C(=O)CCl)c2ccccc2N1 | 56.7
36 | O=C(NC1CCN(C2CCOC2=O)CC1)c1cccs1 (stereo not drawn) | 7.52
37 | COC(=O)Nc1ccc(S(=O)(=O)F)cc1[N+](=O)[O-] | 101
38 | O=C(Cc1ccccc1Cl)N1CCCCC1C1OCCO1 (stereo not drawn) | 14.3
39 | O=C(CCl)N1CCc2sccc2C1 | 83.6
40 | COC(=O)c1ccccc1CS(=O)(=O)F | 7.86
41 | CN(CC1CC1)C(=O)CCl | 50.3
42 | O=C(c1cccnc1S)N1CCOC2(CCCC2)C1 | 6.34
43 | COc1cncc(C#N)n1 | 9.79
44 | CN(Cc1ncnn1C)S(=O)(=O)C=Cc1ccccc1 | 3.12

Row | Compound | Inhibition % [%]
45 | O=C(CCCl)Nc1ccccc1 | 3.48
46 | CC(C)(C)Nc1cc(F)c(S(=O)(=O)F)cc1N | 7.67
47 | Cc1ccc(Oc2ccc(Cl)cc2NC(=O)CCl)cc1 | 2.17
48 | CC1CC(N2CCn3c(nnc3C3CC3)C2)C(=O)O1 (stereo not drawn) | 18
49 | O=C(CCl)Nc1cccc(Br)c1 | 29.1
50 | C=CC(=O)Nc1cc(C(F)(F)F)n[nH]1 | 9.56
51 | O=C1OCCC1N1CCN(C(=O)c2cccs2)CC1 (stereo not drawn) | 9.27
52 | C=CC(=O)N1CC(Cc2cccc(C)c2)C1 | 6.59
53 | O=S(=O)(F)CCSc1nnc2ccccn12 | 53.9
54 | O=C(CCl)Nc1cc(C(F)(F)F)ccc1Cl | 4.72
55 | C=CC(=O)N1C[C@H](F)C[C@H]1C(=O)N1CCOCC1 | 10.5
56 | CN(Cc1cccnc1)C(=O)n1ccnc1 | 10.8
57 | N#Cc1nnc(-c2ccccc2)s1 | 11.8
58 | Cc1ccc(C=CS(=O)(=O)Nc2ccnn2C(C)C)cc1 | 13
59 | CC(=O)c1oc2ccccc2c1NC(=O)CCl | 9.9
60 | CC1(C)COCCN1Cn1nc(-c2ccccc2)oc1=O | 8.59
61 | C=CC(=O)N1c2cc(OC)ccc2NC(=O)C1C (stereo not drawn) | 9.84
62 | CN(CCOc1ccccc1F)c1cccnc1C#N | 40.3
63 | O=C(CCl)Nc1cccc(Oc2ccccc2)c1 | 55.6
64 | O=C(CN1CCSC1=O)Nc1ccc(Cl)c(Cl)c1 | 0.617
65 | O=C(N1CCc2[nH]c3ccccc3c2C1)n1ccnc1 | 52.4
66 | CN(Cc1ccsc1)C(=O)CCl | 37.6

Row | Compound | Inhibition % [%]
67 | C=CC(=O)N1CCC[C@H]1C(=O)NC | 4.18
68 | N#Cc1cccc(NC[C@H]2CCO[C@@H]2c2ccccc2)n1 | 3
69 | CC(=O)Nc1ccc(Sc2nccnc2C#N)cc1 | 18.2
70 | O=C(CCl)NC1CCCCNC1=O (stereo not drawn) | 13.7
71 | O=C(CCl)N1CCN(c2ccc([N+](=O)[O-])cc2)CC1 | 7.53
72 | Nc1ccc(S(=O)(=O)F)cc1 | 5.99
73 | COc1cc(C=C(C#N)C(N)=O)cc(Cl)c1OC(C)C | 7.72
74 | N#Cc1nc(C2CC2)oc1N1CCN(C(=O)C2CC2)CC1 | 5.36
75 | O=C(CCl)Nc1ccc(Br)cc1 | 70.1
76 | Cn1nccc1[C@@H]1OCC[C@H]1CN1CC=C(B(O)O)CC1 | 44.8
77 | C=CC(=O)N1CCC2(CCSCC2)CC1 | 5.26
78 | C=CC(=O)N1CCC(CCC#N)CC1 | 8.36
79 | O=C(CCl)Nc1cc(C(=O)O)cc(C(=O)O)c1 | 1.39
80 | CCCC(C#N)NS(=O)(=O)c1cccc(S(=O)(=O)F)c1 (stereo not drawn) | 96.8
81 | CC(C)CC(=O)Nc1ccc(C(=O)CCl)cc1 | 3.15
82 | CCNS(=O)(=O)c1ccc(B2OC(C)(C)C(C)(C)O2)c(C)c1 | 5.32
83 | O=C(CCCl)Nc1ccc(Cl)cc1 | 9.16
84 | Cc1oc(C(N)=O)cc1C(=O)CCl | 30.9
85 | NC(=O)COc1ccc(C(=O)CCl)cc1 | 5.31
86 | CN(Cc1cccs1)C(=O)CCl | 36.6
87 | CC1CC(N2CCCCC2Cn2cncn2)C(=O)O1 (stereo not drawn) | 1.57
88 | CN(C)c1ccc(Cl)cc1NC(=O)CCl | 1.39

Row | Compound | Inhibition % [%]
89 | C=CC(=O)N(C)CC1COc2ccccc2O1 (stereo not drawn) | 3.26
90 | CC(C)CC(=O)NNS(=O)(=O)c1ccc(S(=O)(=O)F)cc1 | 30.6
91 | C=CC(=O)N(CC)C1CCS(=O)(=O)C1 (stereo not drawn) | -4.06
92 | Cc1cc(CN(C)c2ccc(C#N)nc2)no1 | -2.05
93 | COc1cc(OC)c(OC)cc1CS | 63.9
94 | CC(C)c1nc(C#N)cs1 | 5.66
95 | CC1CC1C(=O)N1CCC(S(=O)(=O)F)C1 (stereo not drawn) | 36.5
96 | O=C(c1cccs1)N1CCOC(CS(=O)(=O)F)C1 (stereo not drawn) | 14.7
97 | O=C(CCCl)NC1CCCCC1 | 3.8
98 | C=CC(=O)N1Cc2cc(F)c(F)cc2C1 | 2.84
99 | O=C(CCl)Nc1cccc(I)c1 | 41
100 | O=C(CCl)Nc1cc(Cl)cc(Cl)c1 | 9.47
101 | O=S1(=O)C=CC(O)C1 (stereo not drawn) | 4.75
102 | C=CC(=O)NCC1CC2(CCC2)CO1 (stereo not drawn) | 5.74
103 | O=C(CCl)Nc1cccc(S(=O)(=O)N2CCCC2)c1 | 7.91
104 | CCOc1cc(C)c(C)cc1S(=O)(=O)n1ccnc1C | 2.71
105 | COC(=O)c1ccc(CS(=O)(=O)F)cc1 | 7.95
106 | O=S(=O)(F)CCn1nnc2ccccc21 | 8.8
107 | C=CC(=O)Nc1cccc2c1CN(CC(C)C)C2 | 8.44
108 | Cc1ccc2ccccc2c1B(O)O | 0.986
109 | O=C(c1cccs1)N1CCC(CS(=O)(=O)F)CC1 | 35.6
110 | Cc1cc(C(=O)CCl)c(C)n1-c1ccc2c(c1)OCCO2 | 63.9

Row | Compound | Inhibition % [%]
111 | C=CC(=O)NC1CC(=O)N(CC)C1 (stereo not drawn) | 8.72
112 | CCc1c(OC(=O)NC)noc1C | 84.6
113 | C=CC(=O)Nc1nc2c(s1)COCC2 | 6.4
114 | COc1ccc(C(=O)CCl)cc1Cl | 95.9
115 | O=C(CCl)Nc1ccc(NC(=O)c2cccs2)cc1 | 28
116 | O=C1NC(=O)C(CS)N1 (stereo not drawn) | 84.8
117 | COc1ccc(C)cc1S(=O)(=O)Oc1ccccn1 | 17
118 | C=CC(=O)NC1CCCC1C(=O)NC (stereo not drawn) | 9
119 | O=S(=O)(F)c1cccc(Br)c1 | 16.4
120 | O=C(CCl)N(c1ccccc1)C1CCS(=O)(=O)C1 (stereo not drawn) | 5.5
121 | OB(O)c1ccccc1OCC1CCOC1 (stereo not drawn) | 5.05
122 | C=CC(=O)NCCc1nnc2n1CCCCC2 | 8.54
123 | O=S(=O)(F)CC1CCOCC1 | 10.5
124 | NC(=O)CN(C1CCCC1)S(=O)(=O)C=Cc1ccccc1 | 7.09
125 | Cn1cc(C(=O)O)c(CCCCl)n1 | 6.81
126 | N#Cc1cccc(OCC(F)(F)F)n1 | -0.809
127 | Cc1nonc1C(=O)CCl | 97.9
128 | C=CC(=O)N1CCN(CC)C(=O)C1(C)C | 2.96
129 | CC(c1nc2ccccc2s1)N(C)C(=O)CCl (stereo not drawn) | 97.3
130 | C=CC(=O)Nc1ccccc1CN1CCOCC1 | 8.41
131 | Cc1ccc(B2OC(C)(C)C(C)(C)O2)cc1[N+](=O)[O-] | 3.85
132 | CCN(c1ccc(C(=O)CCl)cc1)S(C)(=O)=O | 95.1
